An excerpt weighted towards active compounds, which were near 3.1% of everything screened.
CSC inhib – cancer stem cell viability inhibitors, primary screen, luminescence; inhibition, % at 7.5 µM; AID 2717, 2010; cancer stem cell-like cells viability; actives 1.1% (n = 300,000); in the data active = inhibition above about 75%; tested in HMLE shEcad cells
PP1 counter – PP1-alpha phosphatase inhibitors, primary screen, counter-screen for PP5 inhibitor project, biochemical, fluorescence, OMFP substrate, single point; purified PP1alpha; AID 2235, 2010; Serine/threonine-protein phosphatase PP1-alpha catalytic subunit (Homo sapiens), P62136; inhibition, % at 6.7 µM; actives 0.9% (n = 320,000);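 active = inhibition above the mean inhibition of all tested compounds plus 3 SD, computed separately for each screening campaign, cut at about 15% in these data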
Target sequence (P62136 whole entry, looked up): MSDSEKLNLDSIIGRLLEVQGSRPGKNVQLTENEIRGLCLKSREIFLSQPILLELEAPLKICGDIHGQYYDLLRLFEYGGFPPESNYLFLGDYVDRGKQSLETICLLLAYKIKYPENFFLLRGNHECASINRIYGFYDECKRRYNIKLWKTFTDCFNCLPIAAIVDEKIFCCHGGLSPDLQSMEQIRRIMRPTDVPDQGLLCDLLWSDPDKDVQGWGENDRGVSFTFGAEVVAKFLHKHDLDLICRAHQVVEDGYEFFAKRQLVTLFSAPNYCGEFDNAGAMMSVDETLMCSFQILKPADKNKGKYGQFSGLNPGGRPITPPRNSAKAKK
SKKanGAS inh – S. pyogenes SKKanGAS growth inhibitors in kanamycin, primary screen, streptokinase expression inhibitor project, SKKanGAS strain, BacTiter-Glo luminescence | 6 h | actives 1.3% (n = 300,000) | inhibition, % at 7.5 µM;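 active = mean replicate score, as percent of positive control median, at least 50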;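 note: strain carries kanamycin resistance gene driven by streptokinase promoter and grows in 40 µg/ml kanamycin; loss of luminescence reflects streptokinase promoter inhibition or plain growth inhibition; 0% = median of DMSO wells and 100% = positive control at its reference dose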
PP5 primary – PP5 phosphatase inhibitors, primary screen, biochemical, fluorescence; inhibition, % at 6.7 µM; purified PP5c, OMFP substrate fluorescence; Serine/threonine-protein phosphatase 5 (Homo sapiens), P53041; actives 0.18% (n = 320,000);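 active = inhibition above the campaign's mean inhibition across all tested compounds plus 3 SD, cut at about 9.5% in these data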;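 note: 0% = DMSO only and 100% = 100 µM cantharidin control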
Beta cell apopt – inhibitors of cytokine-induced beta cell apoptosis, primary screen, luminescence | protection from apoptosis, % (test concentration not listed) | INS-1E cytokine-induced death, ATP luminescence, 48 h; percent of positive-control rescue, neutral wells zero | actives 0.8% (n = 300,000);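 active = Every replicate reaches about 75%, or at least half do and their mean reaches it too, limit read from the data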;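 note: 0% = cytokine-treated negative control wells and 100% = positive control rescue; higher means more ATP so stronger rescue from cytokine killing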
Numbers without * were called inactive; nt = no result shown.

SMILES	CSC inhib	PP1 counter	SKKanGAS inh	PP5 primary	Beta cell apopt
CCCCCCn1ccc(=N)cc1	12	-3	0	3	120*
S=C1NCCOCCOCCOCCNC(=S)N2CCOCCOCCN1CCOCCOCC2	-5	-4	-2	3	0
CCn1cc(S(=O)(=O)NC(C)c2cc(OC)ccc2OC)cn1 (stereo not given)	-2	-4	0	2	-9
N#C/C(=N\Nc1ccc(Cl)cc1)C(=O)c1ccccc1	59	6	30	5	99*
CC(=O)O[C@H]1[C@@H](O)[C@H](O)[C@H](Oc2c(O)c(C)c3c4c2[C@@H](C)CC[C@@H]4[C@@H](C)C[C@H]3C=C(C)C)O[C@H]1C	106*	nt	nt	nt	8
CC(C)=CCc1c(-c2ccc(O)cc2O)oc2cc3c(c(O)c2c1=O)C=CC(C)(C)O3	-8	-1	107*	9	8
CC(=O)OCC1=C(C(=O)O)N2C(=O)C(NC(=O)C(C)Cn3nc(C)c(Cl)c3C)C2SC1 (stereo not given)	-11	-7	101*	2	-2
CCOC(=O)c1c(N)sc2c1CCC1C(=O)N(C3CCCCC3)C(=O)C21 (stereo not given)	10	15*	8	3	5
COc1cc(/C=C2\C(=O)N(c3ccc(NC(C)=O)cc3)N=C2c2ccccc2)ccc1O	9	-7	nt	1	-2
CCCCCCN1C2=NCCN2c2ccccc21	1	-4	8	1	nt
CCN(CC)c1ccc(/C=N/NC(=S)NCc2ccccc2)c(O)c1	46	-1	64*	5	83*
Cc1ccc(-c2csc3ncnc(N4CCN(Cc5ccccc5)CC4)c23)cc1	-18	-7	-2	0	-2
O=C(N/N=C/c1ccc(COc2ccc(Br)cc2)o1)c1ccc2c(c1)OCO2	nt	nt	3	nt	nt
O=C(COc1cccc2cccnc12)N/N=C/c1ccccc1O	17	-1	99*	-3	2
Cc1cc(C)n(-c2nc(NCCN(C)C)c3c4c(sc3n2)COC(C)(C)C4)n1	6	2	12	2	-1
COc1cc([C@@H]2c3cc4c(cc3[C@@H](O[C@@H]3O[C@@H]5CO[C@@H](C)O[C@H]5[C@H](O)[C@H]3O)[C@H]3COC(=O)[C@H]23)OCO4)cc(OC)c1O	64	-2	5	1	11
COc1ccccc1/C=C/CN1CCC(n2nccc2NC(=O)CCc2ccccc2)CC1	2	-2	-2	3	78*
Cc1noc(C)c1COc1ccccc1C(=O)N(C)Cc1ccco1	-1	-4	nt	0	-6
CCOc1cc(/C=N/NC(=O)c2cc(-c3cccc(OC)c3)nc3ccccc23)ccc1O	6	0	8	1	99*
c1ccc(C2C3=C(Nc4ncnn42)c2ccccc2CCC3)cc1 (stereo not given)	1	-1	3	-3	2
O=C(CCCCCCC(=O)Nc1ccccc1)NO	106*	0	2	0	-4
CCn1c(N2CCN(S(=O)(=O)c3ccc(F)cc3)CC2)nc2ccccc21	80*	8	-4	1	17
CC(C)C(=O)Nc1ccc(C(=O)N/N=C/c2cc(Br)cc(Br)c2O)cc1	84*	-1	68*	1	79*
CCOC(=O)CSc1nc(-c2ccccn2)ncc1OC	1	6	11	-1	0
O=C(NC(c1cccnc1)C(F)(F)F)c1cc(COc2ccc3c(c2)CCCC3)on1 (stereo not given)	27	-2	10	2	107*
SMILES	CSC inhib	PP1 counter	SKKanGAS inh	PP5 primary	Beta cell apopt
CC(=O)c1ccc(NC(=O)COC(=O)c2c3c(nc4ccccc24)/C(=C\c2cccs2)CCC3)cc1	117*	-1	22	3	3
CN(C)S(=O)(=O)c1cccc(-c2nnc(SCCNCCO)n2-c2ccc(F)cc2)c1	3	2	-12	0	-10
CCCc1ccc(-c2cc(NC(=O)CSc3n[nH]c(N)n3)n(-c3ccccc3)n2)cc1	91*	1	4	6	-6
COC(=O)c1ccccc1C(=O)N(Cc1cccnc1)CC1CCCN(C2CCCCC2)C1 (stereo not given)	-6	-5	3	3	3
CCn1c(CSc2nc3ccccc3s2)nnc1SCC(=O)c1ccc(O)c(O)c1	nt	3	0	3	nt
COC(=O)c1ccc(OC(=O)CS(=O)c2ccccc2[N+](=O)[O-])cc1 (stereo not given)	-3	0	-38	3	-8
O=C(Nc1ccc(C(=O)O)cc1)Nc1ccc([N+](=O)[O-])cc1	-5	0	10	0	nt
C/C(CCc1ccc2c(c1)OCO2)=N\N=C1\NC(=O)CC(C(=O)Nc2ccccc2F)S1 (stereo not given)	-2	0	-3	2	2
COc1ccc(C(=O)Nc2ccc(Cl)cc2C(=O)N2CCOCC2)cc1	0	1	0	-1	-3
Cc1c(-c2cccc(Cl)c2)nc2ccccc2c1C(=O)OC/C(O)=C(\C#N)c1nc2ccccc2[nH]1	98*	-1	58*	1	97*
COC(=O)c1c(C)oc2ccc(N(C(=O)c3ccncc3)S(=O)(=O)c3ccccc3)cc12	2	1	1	2	nt
COc1ccc(C2c3ccc4ccccc4c3Oc3ncn(Cc4ccco4)c(=N)c32)cc1OC (stereo not given)	80*	6	14	1	-2
Cc1nc2c3cnn(-c4ccccc4)c3ncn2n1	-1	-2	20	2	-6
CCC(=O)N1c2ccc(S(=O)(=O)N3CCN(CC)CC3)cc2CC1C (stereo not given)	-6	-7	10	-2	0
O=C(COc1ccccc1[N+](=O)[O-])N(Cc1ccco1)C1CCS(=O)(=O)C1 (stereo not given)	-11	-5	4	-1	1
CC(C)C[C@H](NC(=O)c1[nH]cnc1C(=O)N[C@@H](C)C(=O)OC(C)(C)C)C(=O)OCc1ccccc1	11	8	73*	7	7
COc1cc([N+](=O)[O-])cc(/C=N/NC(=O)c2cncc(Br)c2)c1O	3	10	94*	0	-3
COc1ccc(C(C[N+](=O)[O-])c2c(-c3ccccc3)cc3ccccn23)cc1OC (stereo not given)	10	7	0	1	1
O=C(O)C1Nc2c(O)cccc2C2C=CCC12 (stereo not given)	-12	50*	nt	6	2
Cc1ccc(C(=O)NC(=S)NNC(=O)c2cccc([N+](=O)[O-])c2)cc1	-9	nt	74*	nt	-1
CCCc1ccc(-c2cc(N)n[nH]2)cc1	6	2	113*	-3	-19
O=C(Oc1cccc2cccnc12)c1cccc(N2C(=O)C3C4CCC(C4)C3C2=O)c1 (stereo not given)	3	-1	0	1	79*
FC(F)(F)c1ccccc1/C=N/n1c(C2CCCCC2)n[nH]c1=S	nt	3	56*	2	nt

Bioassay records deposited in PubChem BioAssay by several laboratories.
